The values below come from PubChem BioAssay AID1345082 (National Center for Advancing Translational Sciences (NCATS), 2018).

The campaign covered roughly 94,000 compounds. About 4,000 (4.3%) were called active. Entries that show only a call come without a potency. Roughly 29% stayed inconclusive and do not appear here. Calls come from the whole dose curve; as a rule, active = well fitted inhibition curve with a large enough effect; inconclusive = small, poorly fitted or top-dose-only effect; inactive = no such curve, though single readings can be large or run the other way. For the sample, actives were picked, then their nearest neighbours and some compounds at random.
Potency is the fitted concentration of half-maximal effect.

The assay can be described thus: Cytotoxic Profiling in NIH 3T3 Cell Line of Diverse Libraries Using Quantitative High-Throughput Screening. Note: nearly all actives have a fitted effect of over 55% in size. The settings on record: NIH 3T3 viability, CellTiter-Glo ATP luminescence, 48-72 h; series mostly up to 96.7 µM. In a few lines:
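Mouse fibroblast NIH 3T3 cells, 400 per well, received compound via pintool and were incubated for 48 or 72 hr prior to CellTiter-Glo ATP luminescence measurement.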
A general note: ATP-based viability assays read luminescence as a measure of living cells.
In the case of `COc1ccccc1CNC(=O)CN1CC[C@](C)(O)[C@@H](O)C1`, the Potency entry is “inactive”.
Take `O=C(C1CCOC1)N1CCC(N(Cc2ccccc2)C2CCOCC2)CC1` (centres undefined): the Potency entry was “inactive”.
The result for `CN(C)C[C@@H]1CN(C2CCOCC2)C[C@H]1NC(=O)c1ccco1` reads “inactive”; that for `Cc1noc(C)c1[S+](=O)([O-])N1CC(Oc2ccc(F)c(F)c2)C1`, “inactive”.
The result for `CC(C)CCN1CCC2(C1)C(=NC1CCCCC1)NC(=O)N2c1cc(F)cc(F)c1` (centres undefined) reads 35.5 µM (active); that for `COc1ccc(CNC(=O)c2cccc3c2CCN3C(=O)c2ccc(F)cc2)cc1OC`, 39.8 µM (active); that for `COc1ccc(C(=O)N2CCC(CCn3c(C)cnc3C3CC3)CC2)cc1`, “inactive”.
As for `CN1C(=O)CCC2(CNC(=O)c3ccoc3)CCCC=C12` (centres undefined), the entry is “inactive”; as for `COCCN1C(=O)CS(=O)(=O)C12CCN(C(=O)c1ccc(OC)cc1)CC2`, “inactive”; as for `CCC(CC)C(=O)N[C@H]1C[C@@H](Cc2cc(COc3ccccc3)on2)C1(C)C`, 70.8 µM (active).
Turning to `CCc1nc2nccc(-c3ccco3)n2n1`, the Potency entry was “inactive”.
As for `CC(C)CNC(=O)C1COC2(CCC(C)CC2)N1C(=O)c1cccc(F)c1` (centres undefined), the entry is “inactive”; as for `O=C(CC1CC1)N1C[C@H]2OC(=O)N(CCc3cccc(Cl)c3)[C@H]2C1`, “inactive”; as for `COc1ccc(CC(=O)NC2CCN(Cc3ccc(-c4ccccc4OC)cc3)C2)cc1` (centres undefined), 31.6 µM (active).
Turning to `CCn1ncnc1CN1CCC2(CC1)CC(C(=O)O)N(C(C)=O)C2` (centres undefined), the Potency entry is “inactive”.
The result for `COc1ccccc1CN1C(=O)COC[C@@H]1[C@H](O)c1ccc(NC(=O)c2ccc(C#N)cc2)cc1` reads 44.7 µM (active); that for `c1ccc(CN2CCNc3cc(NCc4cccnc4)ncc3C2)cc1`, 50.1 µM (active); that for `O=C(NCc1ccc(C(F)(F)F)cc1)c1ccc2nnc(-c3ccc(C(F)(F)F)cc3)n2c1`, 31.6 µM (active).
The result for `O=C1CCN(Cc2ccncc2)CCCC(C(=O)Nc2cccc(F)c2)CCN1` (centres undefined) reads “inactive”.
As for `O=C(c1ccco1)N1Cc2[nH]cnc2C[C@H]1c1nc(-c2ccncc2)no1`, the entry is “inactive”; as for `COc1ccc(Cn2c(=O)c(C(=O)N3CCN(C(=O)Nc4ccccc4)CC3)nc3cccnc32)cc1`, “inactive”.
Consider `COc1cc(CCC(=O)N2C[C@@H](C(N)=O)[C@H](c3n[nH]c(C)n3)C2)on1`, for which the Potency entry is “inactive”.
As to `O=C(NC1CCCC1)NC1CCN(c2ccc3nnc(-c4ccccc4)n3n2)CC1`, the Potency entry is “inactive”.
As for `Cc1ccccc1S(=O)(=O)N1C[C@@H]2CCCN3CCC[C@@H]([C@H]23)[C@H]1CCCC(=O)N1CCOCC1`, the entry is “inactive”; as for `CCC(CC)C(=O)NC1CCN(c2cnn(CCOC)c(=O)c2)CC1`, “inactive”.
`COc1cccc(CNC(=O)c2cc(-c3ccc(Cl)nc3)nc3c2cnn3C)c1`: the Potency entry was “inactive”.
Regarding `c1cc(-c2ccc3c(c2)OCCCO3)n2ncnc2n1`, the Potency result was “inactive”.
The result for `COc1ccccc1C(=O)N1CCC2(CC1)C(=NC1CCCCC1)NC(=O)N2c1cccnc1` reads “inactive”; that for `COc1ccccc1C(=O)N1CCC2(C1)C(=NC1CCCCC1)NC(=O)N2c1cccnc1` (centres undefined), “inactive”.
As for `O=C(c1ccc(F)c(F)c1)N1CCC([C@@H]2CNC[C@H]2CO)CC1`, the entry is “inactive”.
As for `CC(C)N1CC2(C1)C(=O)N(CCCN1CCCC1=O)C(=O)[C@@H]1C[C@@H](O)CN12`, the entry is “inactive”; as for `CC(=O)N1C[C@@H]2CCCN3CCC[C@@H]([C@H]23)[C@H]1CCCC(=O)NCc1cc(F)cc(F)c1`, “inactive”; as for `COCC(=O)NCCC1CCN(C(=O)Nc2cc(F)cc(F)c2)CC1`, “inactive”.
`CN(C)CCN(C)C(=O)c1ccc2c(c1)NC(C)(COc1ccc3[nH]ccc3c1)CO2` (centres undefined): the Potency was 79.4 µM (active).
The result for `Cn1cccc1C(=O)N1CCCC(c2nc(-c3ccccc3)no2)CCNC(=O)CC1` (centres undefined) reads “inactive”.
Regarding `COc1cccc(NC(=O)Cn2c(=O)n(-c3ccc(F)cc3)c(=O)c3c2cc(C)n3C)c1`, the Potency result was “inactive”.
In the case of `O=C(O)C[C@@H]1CCN(C(=O)C(=O)O)C[C@@H]1CC1=NCCc2cc(F)ccc21`, the Potency entry was “inactive”.
The result for `N#Cc1ccc(CN2CCC3(COc4ncccc4[S+](=O)([O-])N3)C2)cc1` (centres undefined) reads “inactive”; that for `CC(=O)NC1CC2(CCN(C(=O)Cc3c[nH]c4ccccc34)CC2)c2ccccc21` (centres undefined), “inactive”.
The result for `O=C(c1ccccc1Cl)N1CC2(Cc3ccccc3NC2=O)C1` reads “inactive”.
The result for `Cc1nc2cnccn2c1C(=O)NC1CCCC1` reads “inactive”; that for `CN(Cc1cccc(C(F)(F)F)c1)Cc1cccc(C(F)(F)F)c1`, “inactive”.
In the case of `CCc1cc(=O)n(CC(=O)Nc2ccccc2F)c(-c2cccc(F)c2)n1`, the Potency entry is “inactive”.
Take `Cc1noc(C2CC3(CCN(C(=O)c4sc(C)nc4C)CC3)CN2C)n1` (centres undefined): the Potency result was “inactive”.
On to `CCCOC(=O)N1CCCC(c2nccn2CCCN(C)C)C1` (centres undefined), for which the Potency result is “inactive”.
As for `CC(C)c1ccc(C(=O)N2C[C@@H]3CCCN4CCC[C@@H]([C@H]34)[C@H]2CCCC(=O)N2CCOCC2)cc1`, the entry is “inactive”; as for `Cc1cccc(C(=O)N2CCCN(c3nnc4ccccn34)CC2)c1`, “inactive”; as for `CCn1ncc(N2CCCC(CC(=O)NCc3cccnc3)C2)cc1=O` (centres undefined), “inactive”.
The result for `CN(C)C[C@@H]1CN(S(C)(=O)=O)C[C@H]1NC(=O)c1cccc(F)c1` reads “inactive”.
Consider `N#Cc1cccc(CN2CCCN(S(=O)(=O)c3ccccc3)CCC(=O)NCC2)c1`, for which the Potency result is “inactive”.
As for `O=c1cc(-c2cccnc2)oc2c(-c3cccc(CO)c3)nccc12`, the figure is 31.6 µM (active); as for `O=C([C@H]1C[C@@H](F)CN1S(=O)(=O)c1ccc(F)c(Cl)c1)N1CCOCC1`, “inactive”; as for `COc1ncccc1-c1cc(-c2cn[nH]c2)c2cncn2c1`, 70.8 µM (active).
Regarding `CC(=O)Nc1ccc(NC(=O)Cn2nc3c(cc2=O)CCCCC3)cc1`, the Potency entry was “inactive”.
In the case of `O=C(c1cc2ccccc2o1)N1CCC2(CNS(=O)(=O)c3cnccc3O2)C1` (centres undefined), the Potency entry was “inactive”.
For `O=C(Cc1ccccc1)Nc1ccc([C@@H](O)[C@H]2COCC(=O)N2)cc1`, the Potency entry is “inactive”.
The result for `O=C(c1ccccc1)N1CCCCC1c1nc(C2CC2)n[nH]1` (centres undefined) reads “inactive”; that for `O=C(NCC1CCOCC1)Nc1cccc(Cl)c1`, “inactive”; that for `Cc1nc(-c2c3n(c(=O)n(CC(=O)Nc4ccccc4C)c2=O)CCCCC3)no1`, “inactive”.
As for `C=CCN(C)C(=O)[C@@H](C)C1CC[C@@]2(C)Cc3sc(Nc4c(Cl)cccc4Cl)nc3[C@@H](C)[C@@H]2[C@H]1O` (some centres undefined), the Potency is 44.7 µM (active).
As for `CC(C)(C)c1coc([C@@H]2COCCN2C2CCC2)n1`, the entry is “inactive”.
As for `O=C(c1ccc2cc[nH]c2c1)N1CCCN(c2cc(-c3ccc(Cl)cc3)[nH]n2)CC1`, the figure is 39.8 µM (active); as for `Cc1cccc(C(=O)N[C@@H]2CN(c3ncccn3)C[C@H]2CO)n1`, “inactive”.
As for `Cc1noc(C)c1S(=O)(=O)N1CCC2(CC1)CN(c1ccccc1)C2=O`, the entry is “inactive”; as for `CN(CC#N)C(=O)[C@H]1CN(Cc2ccccc2)C[C@H]1C(=O)O`, “inactive”.
As to `Cn1nccc1C(=O)NC1CCCN(c2cc(-c3ccc(F)cc3)[nH]n2)C1` (centres undefined), the Potency entry was “inactive”.
As for `CC(C)C(=O)N1CCC2(CC1)OC(=O)N(Cc1ccccc1F)C2(C)c1ccccc1` (centres undefined), the figure is 44.7 µM (active); as for `O=C1NCc2ccccc2CC12CCN(Cc1ccc(CO)o1)C2` (centres undefined), “inactive”; as for `O=C(c1cccc(F)c1)N1CCC(CCOc2ccc(F)cc2)C1` (centres undefined), 39.8 µM (active).
